Source: PubChem (The Scripps Research Institute Molecular Screening Center)
DAX1 inh-1 – inhibitors of DAX1 repression of SF-1 activated StAR promoter; 370,000 tested, 1.1% active; inhibition, % at 6.8 µM; AID 652010; HEK293T StAR-luciferase reporter, SF-1/DAX-1 repression relief;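 active = inhibition above the mean over all tested compounds plus 3 SD, cut at about 3.6% in these data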;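 note: 0% = DAX-1 cells with DMSO and 100% = cells lacking DAX-1 with DMSO; higher inhibition means more luminescence from relief of DAX-1 repression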
DAX1 inh-2 – inhibits human nuclear receptor DAX1; P51843; HEK293 Gal4-DAX1 luciferase reporter, luminescence; inhibition, % at 6.75 µM; 340,000 tested, 0.99% active;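 active = inhibition above the mean over all tested compounds plus 3 SD, cut at about 4.2% in these data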;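 note: 0% = DAX1-transfected cells with DMSO and 100% = empty-vector control cells with DMSO; inhibition shows as a rise in luminescence from relieved DAX1 repression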
Target sequence (P51843 207-470 limits assumed): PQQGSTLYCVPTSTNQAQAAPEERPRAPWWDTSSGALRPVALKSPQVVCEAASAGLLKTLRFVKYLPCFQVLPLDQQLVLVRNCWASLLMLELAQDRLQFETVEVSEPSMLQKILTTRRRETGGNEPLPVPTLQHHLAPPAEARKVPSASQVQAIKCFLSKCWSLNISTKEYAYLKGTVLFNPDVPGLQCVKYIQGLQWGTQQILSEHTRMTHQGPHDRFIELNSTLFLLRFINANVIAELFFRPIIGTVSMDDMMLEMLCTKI
hgDAF-12 ag – hgDAF-12 agonism, primary luciferase screen; 370,000 tested, 1.8% active; HEK293 GAL4-hgDAF12 UAS-luciferase reporter, agonist luminescence; normalized to butyrate control; activation, % at 6.8 µM;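 active = activation above a cutoff set at the mean of all screened compounds plus 3 SD, cut at about 10% in these data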;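 note: 0% = DMSO wells and 100% = sodium butyrate wells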
SMARCA2 activ – SMARCA2 function activation, primary screen | activation, % at 9.1 µM | 370,000 tested, 1% active | MG213 cells, MMTV-luciferase reporter, dexamethasone, overnight; in the data active = activation above about 7.8%;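 note: 0% = vehicle wells and 100% = reference activator wells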
ssDAF12 agonist – S. stercoralis DAF-12 activation, primary screen | 370,000 tested, 1% active | activation, % at 6.8 µM | HEK293 ssDAF-12/GRIP1 lit1-tk-luc reporter, luminescence; % of 3 µM dafachronic acid response;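 active = activation above the mean over all tested compounds plus 3 SD, cut at about 0.9% in these data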;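 note: 0% = DMSO-only wells and 100% = 3 µM delta7-dafachronic acid wells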
hcDAF-12 act – activators of H. contortus DAF-12 nuclear receptor; HEK293 hcDAF-12 lit1-tk-luc reporter, luminescence; 0% DMSO, 100% Δ7-dafachronic acid; activation, % at 6.8 µM; 370,000 tested, 1.4% active; AID 652067;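 active = activation above the mean of all tested compounds plus 3 SD, cut at about 5.5% in these data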;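 note: 100% = response to 3 µM Δ7-dafachronic acid high control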
LXRb hcDAF ctr – activates human LXR-beta, counter-screen for hcDAF-12 agonists | shares compounds with hcDAF-12 act | HEK293 Gal4-LXR tk-luc reporter, luminescence, 24 h; normalized: DMSO 0%, positive control 100% | activation, % at 6.8 µM | 3,400 tested, under 10 active;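 active = mean percent activation of the reporter above a cutoff set as the average over tested compounds plus their standard deviation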
hcDAF12 ag – confirmation of H. contortus DAF-12 agonists; shares compounds with hcDAF-12 act; HEK293 hcDAF-12 lit1-tk-luc reporter, luminescence; % of Δ7-dafachronic acid response; activation, % at 6.8 µM; 3,400 tested, 61% active; AID 743032;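 active = mean activation across triplicate tests above the threshold derived from the earlier primary screen, cut at about 5.5% in these data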;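 note: 0% = DMSO only wells and 100% = 3 µM Δ7-dafachronic acid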
hgDAF12 ag – hgDAF-12 agonism, confirmation assay; shares compounds with hgDAF-12 ag; HEK293 GAL4-hgDAF12 luciferase reporter, agonist mode; percent of butyrate response; activation, % at 6.8 µM; 3,300 tested, 80% active; AID 743050;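 active = mean activation over triplicate wells above the hit cutoff derived from the earlier primary screen, cut at about 11% in these data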;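 note: 0% = DMSO low control and 100% = 2 mM sodium butyrate high control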
LXRb DAF12 ctr – counter-screen for DAF-12 agonists: agonists of human LXR-beta; shares compounds with hgDAF-12 ag; 3,300 tested, under 10 active; HEK293 Gal4-LXR luciferase reporter, 24 h; activation, % at 6.8 µM;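 active = mean activation of the triplicate above a set limit carried over from the primary screen, none filed active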
* = called active by the depositor; / = not tested or not shown. The list is not random: actives were taken first. Their share in the collection is about 4.8%.

SMILES	DAX1 inh-1	DAX1 inh-2	hgDAF-12 ag	SMARCA2 activ	ssDAF12 agonist	hcDAF-12 act	hgDAF12 ag	LXRb DAF12 ctr	others
COc1ccc(CNC(=O)c2ccccc2NC(=O)C2=C(C)OCCS2)cc1	-2	0	0	-3	-1	0	/	/
c1ccc(CSc2ccc(-c3cccs3)nn2)cc1	4.3*	1	14*	4	1	3	15*	1
COc1ccc(-c2ccc3c(n2)CCCN3S(=O)(=O)c2ccccc2)cc1	-2	/	-4	-9	-2	1	/	/
COc1cc(OC)cc(C(=O)Nc2nc3ccccc3[nH]2)c1	0	1	8	0	-1	3	/	/
CCOC(=O)c1sc(=NC(=O)c2ccco2)n(C)c1C	1	1	14*	1	1	9.0*	14*	0	LXRb hcDAF ctr=1;hcDAF12 ag=11*
Oc1c(-c2cc(-c3ccco3)[nH]n2)ccc2ccccc12	3.6*	4	20*	3	2.6*	13*	25*	1	LXRb hcDAF ctr=2;hcDAF12 ag=15*
O=C(O)C(=O)/C(=C\c1ccsc1)c1ccc2ccccc2n1	3	2	16*	3	3.2*	23*	20*	1	LXRb hcDAF ctr=1;hcDAF12 ag=14*
CC(OC(=O)/C=C/c1ccc2ccccc2n1)C(=O)N(C)c1ccccc1 (configuration not stated)	-1	0	-1	4	-1	0	/	/
CC(C)C(=O)Nc1ccc(-c2nnc(-c3ccccc3)o2)cc1	2	4	14*	7	1	5	17*	1
COc1cccc(COc2ccc3c(C)cc(=O)oc3c2)c1	3	3	16*	4	0	3	14*	1
COc1cccc(/C=N/n2c(=S)n(C)c3ccccc32)c1OC	0	-2	0	-4	-1	-1	/	/
Cc1ccc(N2CCN(/N=C/C(Cl)=C/c3ccccc3)CC2)cc1	0	0	-2	1	-1	0	/	/
S=C(SCc1c(Cl)cccc1Cl)N1CCSCC1	0	/	-3	-4	0	1	/	/
CCC(C)(C(=O)NC1CCCCC1)N(Cc1cccs1)C(=O)c1ccccn1 (configuration not stated)	0	1	-2	-3	-1	0	/	/
CCOc1ncccc1C(=O)OCC(=O)Nc1ccc(-c2nc3ccc(C)cc3s2)cc1	4.4*	1	18*	2	1.0*	7.5*	18*	1	LXRb hcDAF ctr=2;hcDAF12 ag=5.7*
CCCCCOc1ccc(/C=c2\sc3nc(=O)c(-c4ccccc4)nn3c2=O)cc1OC	0	-1	1	0	-1	1	/	/
COc1cccc(CNC(=O)[C@H]2CCCN2C(=O)[C@H]2CCCN2C(=O)c2c(F)cccc2F)c1	0	/	0	-2	0	1	/	/
Cc1ccc(-n2c(C)nn(CCOc3ccccc3)c2=O)cc1	3	1	13*	5	-1	2	9	0
c1ccc(OCc2nc3ccccc3s2)cc1	3	5.8*	14*	4	1.6*	8.6*	18*	1	LXRb hcDAF ctr=1;hcDAF12 ag=5.9*
Cn1c(CSCc2ccccc2)nnc1SCC(=O)Nc1nccs1	-1	-1	-3	-2	-1	-1	/	/
O=C(N/N=C/c1cccc2ccccc12)c1ccccc1Cl	0	0	2	4	-1	-2	/	/
O=C(Nc1nc2ccccc2[nH]1)c1cccc(Cl)c1	1	2	16*	1	1	8.2*	17*	1	LXRb hcDAF ctr=2;hcDAF12 ag=5.8*
c1ccc(SCc2nc3ccccc3s2)nc1	2	3	14*	6	4.5*	15*	16*	1	LXRb hcDAF ctr=1;hcDAF12 ag=7.8*
COc1ccc(NC(=O)C(=O)NCCO)cc1Cl	0	1	-1	6	-1	-1	/	/
c1ccc(Nc2scc(-c3ccccc3)[n+]2Cc2ccco2)cc1	3	5.1*	14*	6	0	7.3*	16*	1	LXRb hcDAF ctr=1;hcDAF12 ag=4
SMILES	DAX1 inh-1	DAX1 inh-2	hgDAF-12 ag	SMARCA2 activ	ssDAF12 agonist	hcDAF-12 act	hgDAF12 ag	LXRb DAF12 ctr	others
Cc1ccccc1-c1cc(-c2ccccc2O)n[nH]1	4	5.6*	16*	-2	1.4*	11*	18*	1	LXRb hcDAF ctr=1;hcDAF12 ag=8.1*
CN(C)S(=O)(=O)c1cccc(C(=O)N/N=C\c2ccccc2)c1	0	/	10	-2	-1	4	/	/
CC(C)C[C@@H]1COc2cc(Br)ccc2S(=O)(=O)N1Cc1cn(Cc2ccco2)nn1	-1	/	0	-2	-2	-1	/	/
Oc1ccc(/C=N/Nc2cccc(Cl)n2)c(O)c1	2	6.3*	14*	7	2.2*	10*	19*	1	LXRb hcDAF ctr=1;hcDAF12 ag=2
CC1(c2ccc(NC(=O)c3ccccc3F)cc2)CC1(Cl)Cl (configuration not stated)	3	4.3*	17*	5	1	9.6*	16*	1	LXRb hcDAF ctr=1;hcDAF12 ag=6.3*
Cc1occc1C(=O)Nc1ccc(OCc2ccccc2)cc1	4.4*	0	14*	7	0	4	19*	0
Cc1cc(C(=O)OCc2nc3ccccc3s2)c(C)o1	0	1	7	4	-1	4	/	/
CS(=O)(=O)c1ccc(C(=O)Nc2ccccc2Cl)cc1	0	2	1	2	0	0	/	/
COc1ccc(NC(=O)c2cc3ccccc3cc2OC)cc1	2	4	15*	6	3.2*	12*	17*	1	LXRb hcDAF ctr=1;hcDAF12 ag=12*
Nc1c(C(=O)Nc2ccccc2)nnn1-c1ccc2c(c1)OCCO2	3	-1	14*	-1	1.8*	8.8*	16*	1	LXRb hcDAF ctr=1;hcDAF12 ag=8.1*
Cc1ccc(-n2c(SCC(=O)Nc3ccc(Oc4ccccc4)cc3)nnc2-c2cccc(C)c2)cc1	-1	/	-1	-4	-2	1	/	/
Cc1ccc(NC(=O)c2onc(C)c2Cl)cc1	3	2	18*	6	1	9.1*	16*	0	LXRb hcDAF ctr=1;hcDAF12 ag=12*
Cc1ccc(-c2cc(-c3ccccc3[N+](=O)[O-])[nH]n2)c(O)c1	3	5.3*	14*	-1	2.3*	9.9*	16*	1	LXRb hcDAF ctr=1;hcDAF12 ag=9.6*
